The text below walks through data of PubChem BioAssay AID1117358 (Southern Research Institute, 2015).

Hit rate of the full screen: of about 2,300 compounds, about 160 (7%) were called active. The rule behind the calls is not given here. The list is a sample of the results. Where a call stands in place of a potency, no number is given. Potency and affinity values are given separately.

This test is described as follows: viability loss in Vero cells – cytotoxicity control for Vif-APOBEC3G degradation inhibitor project, dose response (AID 1117358). The settings on record: CellTiter-Glo ATP luminescence, 72 h; series mostly up to 40 µM. For orientation: In ATP-based viability assays light output follows the ATP content of the culture.
On to `CC(=O)C1=C(O)C(=O)N(Cc2ccco2)C1c1ccc(F)cc1` (configuration not stated), for which the compound was classed as inactive.
Next, `COc1ccc(N2C(=O)C3CCCN3C2c2ccc(C)cc2)cc1` (configuration not stated): “inactive”; `Cc1[nH]c2ccccc2c1C(=O)CN1CCC(C(N)=O)(N2CCCCC2)CC1`: “inactive”.
Next, `Cc1[nH]c2ccccc2c1C(=O)Cn1c(=O)oc2ccccc21`: “inactive”.
Regarding `Cc1nn(Cc2ccccc2)c(C)c1NC(=O)Cn1nc([N+](=O)[O-])c(Cl)c1C`, the result was inactive.
Take `Cc1nn(Cc2ccc(Cl)cc2)c(C)c1NC(=O)c1cc(-c2ccc3c(c2)OCO3)on1`: the call was inactive.
Next, `CC1(C)Oc2ccc(C(=O)NC3CCCC3)cc2N(CC(=O)NC2CCCC2)C1=O`: “inactive”; `CCOc1ccc(N(CC(=O)NC(C)(C)C)S(=O)(=O)c2c(C)noc2C)cc1`: “inactive”.
On to `Cn1nnnc1SCC(=O)NCc1ccco1`, for which the call was inactive.
Next, `CN(C)S(=O)(=O)N1CCC(CCCC2CCN(S(=O)(=O)N(C)C)CC2)CC1`: “inactive”.
Regarding `Cc1ccc(NC(=O)COc2ccccc2C(=O)Nc2ccccc2)cc1Cl`, the result was inactive.
Consider `O=C(C/C=N/OCc1c(Cl)cccc1Cl)c1ccc(Cl)cc1`, for which the compound was called inactive.
As for `Cc1cc(C)cc(NCc2cc3c(cc2[N+](=O)[O-])OCO3)c1`, the outcome was inactive.
With `O=C(Oc1ccccc1)c1cccc2cccnc12`, the call was inactive.
Turning to `CC(C)c1ccc(NC(=O)C(c2ccccc2)N2CCC3(CC2)OCCO3)cc1` (configuration not stated), the result was inactive.
As to `Oc1cccc(/C=N/c2c(-c3ccco3)nc3ccccn23)c1`, the compound was called inactive.
As to `CCC(c1nnnn1C(C)(C)CC)N(CCCO)Cc1cc2cc(C)cc(C)c2[nH]c1=O` (configuration not stated), the result was inactive.
Regarding `Cc1cccc(-n2c(Cc3cc(=O)[nH]c(=O)[nH]3)nnc2SCC(=O)NCC2CCCO2)c1` (configuration not stated), the call was inactive.
Take `CC(NC(=O)c1cccs1)C(c1cccs1)N1CCN(Cc2ccccc2)CC1` (configuration not stated): the compound was called inactive.
On to `CCOC(=O)c1c(NC(=O)c2cc(CC(C)C)on2)sc(C(C)=O)c1C`, for which the call was inactive.
As to `N#CC1=C(Nc2ccccc2)SC=C(c2ccc(Br)cc2)N=C1N1CCOCC1`, the compound was called inactive.
For the compound `Cc1nc2ccc(S(=O)(=O)N(C)CC(=O)N3CCc4ccccc43)cc2s1`, the call was inactive.
`COc1cccc(-c2nnc(SCC(=O)N3CCOCC3)o2)c1`: the outcome was inactive.
As for `CCOc1ccc(Cl)cc1S(=O)(=O)N1CCN(c2ccc(F)cc2)CC1`, the entry is “inactive”; as for `CCOc1ccc(C2=[N+]([O-])C(C)(C)N(O)C2(C)C)cc1`, “inactive”.
Take `CC1=CC(C)(C)Nc2ccc(OC(=O)CN3C(=O)c4cccc5cccc(c45)C3=O)cc21`: the compound was classed as inactive.
As for `O=C(Oc1cccnc1)c1ccc(Cl)cc1`, the outcome was inactive.
Consider `Cc1ccc(-c2ccc(CCC(=O)O)n2NC(N)=S)cc1`, for which the compound was called inactive.
Regarding `Cc1cc(-c2[nH]nc3c2C(c2cccc(O)c2)C(C#N)=C(N)O3)c(C)s1` (configuration not stated), the compound was called inactive.
For the compound `CCC(C)C(NC(=O)[C@@H](NC(=O)c1ccccc1F)C(C)C)C(=O)OC` (some centres not stated), the compound was called inactive.
On to `C/C(=N\OC(=O)c1ccc(F)cc1)c1sc(-c2ccccc2)nc1C`, for which the result was inactive.
On to `Cc1ccc2cc(CN(Cc3nnnn3Cc3ccco3)CC3CCCO3)c(=O)[nH]c2c1C` (configuration not stated), for which the call was inactive.
On to `C=CCNc1nc2ccccc2nc1NS(=O)(=O)c1cccs1`, for which the compound was classed as inactive.
On to `COc1ccc(C(=O)NCc2cn3cccc(C)c3n2)cc1OC`, for which the compound was called inactive.
Next, `CCOC(=O)C(NC(=O)NC1CCCCC1)(c1ccccc1)C(F)(F)F` (configuration not stated): “inactive”.
`Cc1cc(C)cc(Nc2ccc(C(=O)O)cc2N)c1`: the result was inactive.
Next, `S=C(Nc1cccc(Cl)c1)NC1CCCCC1`: “inactive”; `CCCNC(=S)NC1CCCC1`: “inactive”.
For the compound `COc1ccc(C(=O)NCc2cccnc2)cc1OC`, the call was inactive.
For `CC1CCN(C(=O)CCc2nc3cc(S(=O)(=O)N(C)C)ccc3n2C)CC1`, the result was inactive.
Take `CCOC(=O)c1c(C)[nH]c(C(=O)OCC(=O)N2c3ccccc3CC2C)c1C` (configuration not stated): the compound was classed as inactive.
In the case of `COc1ccccc1C(=O)Nc1ccc(S(=O)(=O)Nc2cc(C)nc(C)n2)cc1`, the compound was called inactive.
For `COc1cc(C(=O)Nc2ccc(S(=O)(=O)NC(C)C)cc2)cc(OC)c1OC`, the compound was classed as inactive.
Regarding `COc1cc(NC(=O)c2cc3nc(C)cc(C)n3n2)c(OC)cc1Cl`, the outcome was inactive.
As to `NC(=O)C[C@@H]1N[C@]2(C(=O)Nc3ccccc32)[C@@H]2C(=O)N(c3cc(C(F)(F)F)ccc3Cl)C(=O)[C@H]12`, the result was inactive.
As to `CCc1cc2cc(C)cc(C)c2nc1SCC(=O)N1CCN(C(=O)c2ccco2)CC1`, the call was inactive.
As for `COc1cc(C(=O)OCCN2CCCCC2)ccc1O`, the entry is “inactive”; as for `CCN1C(=O)c2ccccc2S(=O)c2ccc(C(=O)NC3CC3)cc21` (configuration not stated), “inactive”; as for `Cc1cccc(C)c1NS(=O)(=O)c1c(C)[nH]c(=O)[nH]c1=O`, “inactive”.
Consider `CC(C)(C)NC(=O)COC(=O)c1cc(S(=O)(=O)N2CCCCC2)ccc1N1CCOCC1`, for which the call was inactive.
As for `CCN(CC)C(=O)CSCC(=O)Nc1ccccc1`, the entry is “inactive”; as for `CC(C)(C)OC(=O)N1CCCC1C(=O)N1CCc2ccccc21` (configuration not stated), “inactive”.
As for `CCOC(=O)CSc1nnc(CNC(=O)c2cccs2)n1CCc1ccccc1`, the entry is “inactive”; as for `CCN1CCc2c(C#N)c(NCc3ccccc3)nc(N(CC)CC)c2C1`, “inactive”; as for `Nn1c(SCC(=O)NC2CCCc3ccccc32)nnc1-c1cccs1` (configuration not stated), “inactive”.
Next, `O=C(Cc1cc(=O)[nH]c(=O)[nH]1)NCC1CCCO1` (configuration not stated): “inactive”; `O=C(NCc1ccncc1)c1ccc(Cn2cc(C(F)(F)F)ccc2=O)cc1`: “inactive”; `O=C(NCc1ccccn1)c1ccc(Cn2cc(Br)cn2)o1`: “inactive”.
For the compound `O=S(=O)(c1ccc(OCc2nc3ccccc3s2)c(Cl)c1)N1CCOCC1`, the compound was classed as inactive.
As to `CCNc1nc(OCCNS(=O)(=O)c2cc(C)ccc2C)nc(N(C)C)n1`, the outcome was inactive.
Turning to `CCC(Cc1ccccc1)NC(=O)C1CCN(S(=O)(=O)c2c(C)noc2C)CC1` (configuration not stated), the call was inactive.
`CC1Cc2ccccc2N1C(=O)C1CCN(S(=O)(=O)Cc2ccccc2)CC1` (configuration not stated): the outcome was inactive.
Regarding `COC(=O)c1ccc(C)c(NS(=O)(=O)c2ccc(NC(C)=O)cc2)c1`, the compound was classed as inactive.
Next, `O=C(CSc1nncs1)NC(=O)NCc1ccccc1`: “inactive”; `COc1ccc(S(=O)(=O)N(CC(=O)O)c2ccccn2)cc1`: “inactive”.
In the case of `CC(=O)c1ccc(NC(=O)c2ccc3nc(-c4ccco4)c(-c4ccco4)nc3c2)cc1`, the outcome was inactive.
Next, `CCOc1ccc(-n2c(=O)c3c(C)c(C)sc3n(CC(=O)NCc3ccco3)c2=O)cc1`: “inactive”; `Oc1c(C(c2ccccc2)N2CCN(Cc3ccccc3)CC2)sc2ncnn12` (configuration not stated): “inactive”; `CCOc1cc(C2NC(=O)NC(O)(C(F)(F)F)C2C(=O)c2ccccc2)ccc1OC` (configuration not stated): “inactive”.
Take `COc1ccc(CSc2nnnn2C)cc1F`: the compound was called inactive.
As to `O=C(Nc1ccc2nc(-c3ccco3)c(-c3ccco3)nc2c1)N1CCCCCC1`, the result was inactive.
`O=C(O)CCN1CCOCC1`: the compound was called inactive.
As for `O=C(O)c1ccc(S(=O)(=O)c2ccc3c(c2)C(=O)N(Cc2ccco2)C3=O)cc1`, the entry is “inactive”; as for `COc1cc(NC(=O)c2nnn(Cc3ccc(SC)cc3)c2N)cc(OC)c1`, “inactive”.
Next, `O=C(CN1C(=O)NC2(CCCCCCC2)C1=O)NCc1cccs1`: “inactive”; `COCC(=O)Nc1sc2c(c1C(=O)OC)C(C(=O)OC)CC2` (configuration not stated): “inactive”.
Turning to `COC(=O)Nc1sc2c(c1C(=O)NCc1ccco1)CCCC2`, the compound was classed as inactive.
Consider `CCOC(=O)c1cc2sc(C)cc2n1CC(=O)N1CCN(C(=O)c2ccco2)CC1`, for which the result was inactive.
As to `O=C(c1ccc2c(c1)OCCO2)C1CCN(C(=O)c2ccc(F)cc2)CC1`, the outcome was inactive.
As to `CN(C)c1ccc(/C=N\NC(=O)c2csnn2)cc1`, the call was inactive.
As for `Cc1cc(C(=O)Nc2c(C)cccc2C)n(-c2ccccc2)n1`, the entry is “inactive”.
Take `CCOC(=O)C1CCN(S(=O)(=O)c2cccc(-c3cn4cccnc4n3)c2)CC1`: the outcome was inactive.
Consider `COCc1nnc(NC(=O)c2ccc(S(=O)(=O)N(C)C3CCCCC3)cc2)o1`, for which the call was inactive.
As to `COc1ccc(C(=O)N2CCCN(C)CC2)cc1S(=O)(=O)N1CCCc2ccccc21`, the result was inactive.
For `Cc1nnc(NC(=O)c2ccc(S(=O)(=O)N(C)Cc3ccccc3)cc2)o1`, the compound was classed as inactive.
On to `O=C(Nc1ccccc1F)c1ccc(S(=O)(=O)NCC2CCCO2)cc1` (configuration not stated), for which the outcome was inactive.
Next, `CCOC(=O)c1c(-c2cccs2)csc1NC(=O)CC(C)C`: “inactive”.
